{"source": "the supplement of paper PMC11732987", "about": "“Enantioselective OTUD7B fragment discovery through chemoproteomics screening and high-throughput optimisation” (Communications Chemistry, 2025)", "experiment_in_all_cases": "log2 ratio of Biotin-Ahx-Ub-VS probe labelling (fragment/DMSO); higher = less target engagement (more negative = stronger competition), active = hit call of the paper (q ≤ 0.05, log2 ratio ≤ -1)", "conditions_in_all_cases": "compound concentration: 200 uM; treatment time: 3 h", "key": {"USP19": {"biological_target": "T1, USP19 (UniProt O94966)", "T1 sequence (whole entry)": "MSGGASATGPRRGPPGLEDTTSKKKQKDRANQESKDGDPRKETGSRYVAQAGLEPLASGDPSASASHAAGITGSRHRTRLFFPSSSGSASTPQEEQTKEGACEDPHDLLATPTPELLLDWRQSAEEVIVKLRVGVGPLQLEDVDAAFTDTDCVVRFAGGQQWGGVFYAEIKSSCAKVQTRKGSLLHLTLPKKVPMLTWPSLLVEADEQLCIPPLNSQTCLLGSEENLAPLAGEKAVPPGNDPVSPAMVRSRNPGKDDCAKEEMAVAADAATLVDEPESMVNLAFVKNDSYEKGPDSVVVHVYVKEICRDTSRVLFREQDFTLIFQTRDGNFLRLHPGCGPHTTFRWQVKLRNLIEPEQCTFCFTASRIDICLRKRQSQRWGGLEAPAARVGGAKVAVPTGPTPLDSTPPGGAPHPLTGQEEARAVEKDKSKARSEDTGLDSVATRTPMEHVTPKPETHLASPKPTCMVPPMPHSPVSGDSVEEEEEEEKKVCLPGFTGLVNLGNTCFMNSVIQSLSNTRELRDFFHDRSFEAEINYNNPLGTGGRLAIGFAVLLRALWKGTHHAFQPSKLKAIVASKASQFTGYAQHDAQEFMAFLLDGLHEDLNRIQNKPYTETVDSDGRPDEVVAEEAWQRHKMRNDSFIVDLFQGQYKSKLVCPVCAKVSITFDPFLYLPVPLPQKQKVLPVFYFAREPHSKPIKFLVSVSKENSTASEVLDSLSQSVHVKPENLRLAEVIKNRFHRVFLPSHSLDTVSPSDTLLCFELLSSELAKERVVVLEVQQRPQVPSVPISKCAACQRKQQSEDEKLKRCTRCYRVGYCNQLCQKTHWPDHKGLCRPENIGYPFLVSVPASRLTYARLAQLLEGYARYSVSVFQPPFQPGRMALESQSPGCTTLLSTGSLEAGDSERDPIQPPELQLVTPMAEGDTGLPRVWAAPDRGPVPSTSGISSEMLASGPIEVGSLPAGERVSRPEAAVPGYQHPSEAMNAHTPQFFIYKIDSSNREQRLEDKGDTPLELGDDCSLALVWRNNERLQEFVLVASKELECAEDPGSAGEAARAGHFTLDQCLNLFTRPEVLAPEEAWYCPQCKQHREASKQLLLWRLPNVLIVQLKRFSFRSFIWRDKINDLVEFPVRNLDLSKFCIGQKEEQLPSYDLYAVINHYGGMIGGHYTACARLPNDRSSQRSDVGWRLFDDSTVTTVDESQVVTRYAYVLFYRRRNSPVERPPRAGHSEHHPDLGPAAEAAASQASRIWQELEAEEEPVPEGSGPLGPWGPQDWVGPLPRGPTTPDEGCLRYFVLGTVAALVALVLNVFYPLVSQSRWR", "outline": "(§1)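 Global-median-normalised Spectronaut label-free quantities were compared by unpaired t-test, and values are average log2 ratios of fragment over vehicle. Only proteins with ≥2 unique peptides were used. HEK293T lysate (495 µg per sample) was treated in triplicate with fragment at 200 µM or vehicle for 3 h and then with Biotin-Ahx-Ub-VS at 0.5 µM final for 1 h. Labelled DUBs were then NeutrAvidin-enriched, digested with LysC and trypsin, and run by diaPASEF LC-MS/MS.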"}, "USP22": {"biological_target": "T2, USP22 (UniProt Q9UPT9)", "T2 sequence (whole entry)": "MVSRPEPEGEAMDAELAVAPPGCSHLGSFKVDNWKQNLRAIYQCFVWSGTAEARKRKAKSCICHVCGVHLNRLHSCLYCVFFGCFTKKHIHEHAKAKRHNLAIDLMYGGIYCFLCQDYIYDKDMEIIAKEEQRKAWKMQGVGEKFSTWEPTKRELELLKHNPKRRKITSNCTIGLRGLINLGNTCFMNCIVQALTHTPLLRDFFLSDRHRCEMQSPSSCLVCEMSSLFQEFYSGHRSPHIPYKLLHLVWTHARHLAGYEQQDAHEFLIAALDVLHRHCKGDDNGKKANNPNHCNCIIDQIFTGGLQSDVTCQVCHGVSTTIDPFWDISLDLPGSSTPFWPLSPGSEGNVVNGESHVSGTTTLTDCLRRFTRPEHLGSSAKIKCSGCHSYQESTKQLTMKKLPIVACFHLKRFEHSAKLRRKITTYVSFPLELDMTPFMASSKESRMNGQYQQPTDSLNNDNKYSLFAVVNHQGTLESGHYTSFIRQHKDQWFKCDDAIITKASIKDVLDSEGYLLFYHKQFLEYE", "outline": "as §1"}, "USP24": {"biological_target": "USP24 (UniProt Q9UPU5)", "sequence (Q9UPU5 whole entry)": "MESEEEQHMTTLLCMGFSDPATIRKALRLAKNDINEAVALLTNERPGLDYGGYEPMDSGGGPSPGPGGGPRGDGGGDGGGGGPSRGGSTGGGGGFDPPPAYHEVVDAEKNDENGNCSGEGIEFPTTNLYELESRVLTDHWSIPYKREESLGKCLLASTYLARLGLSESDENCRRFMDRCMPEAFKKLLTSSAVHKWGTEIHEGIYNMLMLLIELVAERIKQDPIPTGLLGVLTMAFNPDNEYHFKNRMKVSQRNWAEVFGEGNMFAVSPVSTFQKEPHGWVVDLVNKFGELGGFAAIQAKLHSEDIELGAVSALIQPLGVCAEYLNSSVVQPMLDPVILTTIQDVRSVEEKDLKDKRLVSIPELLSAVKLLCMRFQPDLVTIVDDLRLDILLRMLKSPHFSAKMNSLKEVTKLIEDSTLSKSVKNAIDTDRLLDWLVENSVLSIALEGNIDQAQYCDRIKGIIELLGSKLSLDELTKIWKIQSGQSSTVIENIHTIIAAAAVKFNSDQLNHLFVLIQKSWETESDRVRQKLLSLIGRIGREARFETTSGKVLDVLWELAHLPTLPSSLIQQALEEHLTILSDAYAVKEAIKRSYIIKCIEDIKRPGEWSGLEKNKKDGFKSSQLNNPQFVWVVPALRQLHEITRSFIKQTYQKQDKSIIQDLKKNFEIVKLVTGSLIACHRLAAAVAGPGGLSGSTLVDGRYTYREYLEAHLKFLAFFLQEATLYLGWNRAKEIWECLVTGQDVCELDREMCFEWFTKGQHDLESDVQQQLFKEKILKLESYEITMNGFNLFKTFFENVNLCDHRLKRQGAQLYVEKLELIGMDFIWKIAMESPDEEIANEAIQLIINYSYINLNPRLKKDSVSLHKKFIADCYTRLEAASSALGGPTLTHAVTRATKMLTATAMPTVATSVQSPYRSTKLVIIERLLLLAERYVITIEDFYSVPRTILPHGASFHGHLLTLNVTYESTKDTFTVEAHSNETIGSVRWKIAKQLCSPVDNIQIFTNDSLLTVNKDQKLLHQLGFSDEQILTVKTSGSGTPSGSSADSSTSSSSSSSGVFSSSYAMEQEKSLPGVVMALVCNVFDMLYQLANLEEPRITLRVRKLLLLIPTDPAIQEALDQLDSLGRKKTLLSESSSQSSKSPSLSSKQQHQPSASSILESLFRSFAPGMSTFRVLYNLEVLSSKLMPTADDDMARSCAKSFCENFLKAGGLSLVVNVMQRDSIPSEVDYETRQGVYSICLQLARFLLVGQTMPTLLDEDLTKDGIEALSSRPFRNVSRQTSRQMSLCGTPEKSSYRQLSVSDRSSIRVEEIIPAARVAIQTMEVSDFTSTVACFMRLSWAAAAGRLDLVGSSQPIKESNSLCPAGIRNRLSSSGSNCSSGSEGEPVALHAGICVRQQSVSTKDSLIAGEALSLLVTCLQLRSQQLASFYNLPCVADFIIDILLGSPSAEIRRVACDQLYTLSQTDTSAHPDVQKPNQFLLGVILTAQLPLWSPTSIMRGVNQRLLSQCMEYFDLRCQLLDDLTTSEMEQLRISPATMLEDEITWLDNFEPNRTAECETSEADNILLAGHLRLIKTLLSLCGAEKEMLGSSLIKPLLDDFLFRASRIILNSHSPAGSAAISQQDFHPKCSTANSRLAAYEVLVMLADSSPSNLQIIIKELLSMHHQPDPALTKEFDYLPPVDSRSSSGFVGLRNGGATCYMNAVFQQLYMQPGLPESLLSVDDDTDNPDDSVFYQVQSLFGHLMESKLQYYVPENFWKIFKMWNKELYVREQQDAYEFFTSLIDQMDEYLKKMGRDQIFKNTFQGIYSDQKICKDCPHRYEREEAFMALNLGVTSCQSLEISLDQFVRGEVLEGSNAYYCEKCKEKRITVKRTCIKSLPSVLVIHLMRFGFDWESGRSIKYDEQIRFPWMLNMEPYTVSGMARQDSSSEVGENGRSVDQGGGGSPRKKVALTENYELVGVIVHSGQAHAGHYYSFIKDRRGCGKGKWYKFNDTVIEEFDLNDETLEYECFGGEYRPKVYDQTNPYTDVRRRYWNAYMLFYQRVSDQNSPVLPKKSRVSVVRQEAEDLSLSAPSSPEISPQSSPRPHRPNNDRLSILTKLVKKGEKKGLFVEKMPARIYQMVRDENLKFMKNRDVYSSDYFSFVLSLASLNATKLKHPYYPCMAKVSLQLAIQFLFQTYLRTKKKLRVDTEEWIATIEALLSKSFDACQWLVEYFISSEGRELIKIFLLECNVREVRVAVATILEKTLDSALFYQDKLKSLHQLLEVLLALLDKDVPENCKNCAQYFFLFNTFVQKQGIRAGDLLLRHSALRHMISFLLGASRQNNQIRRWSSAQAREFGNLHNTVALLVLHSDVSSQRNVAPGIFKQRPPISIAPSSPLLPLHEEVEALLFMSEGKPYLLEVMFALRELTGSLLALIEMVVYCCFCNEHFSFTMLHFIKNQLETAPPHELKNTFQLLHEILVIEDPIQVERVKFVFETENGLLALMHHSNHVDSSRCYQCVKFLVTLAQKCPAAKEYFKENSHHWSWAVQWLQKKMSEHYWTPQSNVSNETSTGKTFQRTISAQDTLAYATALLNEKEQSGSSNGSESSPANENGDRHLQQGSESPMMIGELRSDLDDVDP", "outline": "as §1"}, "USP25": {"biological_target": "T3, USP25 (UniProt Q9UHP3)", "T3 sequence (whole entry)": "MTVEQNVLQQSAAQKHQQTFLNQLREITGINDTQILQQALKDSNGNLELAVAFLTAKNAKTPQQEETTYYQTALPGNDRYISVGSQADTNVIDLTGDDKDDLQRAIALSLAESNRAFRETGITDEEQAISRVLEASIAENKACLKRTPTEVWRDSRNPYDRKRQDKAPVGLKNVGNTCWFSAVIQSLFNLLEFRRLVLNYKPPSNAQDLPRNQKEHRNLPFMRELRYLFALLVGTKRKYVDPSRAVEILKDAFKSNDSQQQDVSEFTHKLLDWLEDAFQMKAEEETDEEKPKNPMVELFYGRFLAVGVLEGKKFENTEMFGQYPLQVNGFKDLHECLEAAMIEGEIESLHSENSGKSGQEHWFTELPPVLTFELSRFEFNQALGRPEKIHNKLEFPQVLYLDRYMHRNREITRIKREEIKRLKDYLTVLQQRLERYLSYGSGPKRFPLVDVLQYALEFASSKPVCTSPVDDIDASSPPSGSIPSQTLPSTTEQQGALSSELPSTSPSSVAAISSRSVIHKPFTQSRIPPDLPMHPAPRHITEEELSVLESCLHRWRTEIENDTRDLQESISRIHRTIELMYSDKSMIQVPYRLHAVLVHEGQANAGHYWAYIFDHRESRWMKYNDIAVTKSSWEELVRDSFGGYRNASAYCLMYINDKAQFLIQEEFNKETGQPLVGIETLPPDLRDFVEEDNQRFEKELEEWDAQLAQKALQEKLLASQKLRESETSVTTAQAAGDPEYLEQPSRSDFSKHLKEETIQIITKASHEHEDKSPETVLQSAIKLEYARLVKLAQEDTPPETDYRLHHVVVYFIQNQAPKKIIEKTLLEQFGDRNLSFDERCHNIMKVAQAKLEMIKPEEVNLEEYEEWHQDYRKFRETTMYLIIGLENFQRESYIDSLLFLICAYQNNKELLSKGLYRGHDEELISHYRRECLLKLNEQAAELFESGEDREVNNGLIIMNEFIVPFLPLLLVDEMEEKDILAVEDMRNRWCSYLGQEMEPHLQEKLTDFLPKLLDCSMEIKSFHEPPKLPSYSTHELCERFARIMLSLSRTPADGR", "outline": "as §1"}, "USP28": {"biological_target": "T4, USP28 (UniProt Q96RU2)", "T4 sequence (whole entry)": "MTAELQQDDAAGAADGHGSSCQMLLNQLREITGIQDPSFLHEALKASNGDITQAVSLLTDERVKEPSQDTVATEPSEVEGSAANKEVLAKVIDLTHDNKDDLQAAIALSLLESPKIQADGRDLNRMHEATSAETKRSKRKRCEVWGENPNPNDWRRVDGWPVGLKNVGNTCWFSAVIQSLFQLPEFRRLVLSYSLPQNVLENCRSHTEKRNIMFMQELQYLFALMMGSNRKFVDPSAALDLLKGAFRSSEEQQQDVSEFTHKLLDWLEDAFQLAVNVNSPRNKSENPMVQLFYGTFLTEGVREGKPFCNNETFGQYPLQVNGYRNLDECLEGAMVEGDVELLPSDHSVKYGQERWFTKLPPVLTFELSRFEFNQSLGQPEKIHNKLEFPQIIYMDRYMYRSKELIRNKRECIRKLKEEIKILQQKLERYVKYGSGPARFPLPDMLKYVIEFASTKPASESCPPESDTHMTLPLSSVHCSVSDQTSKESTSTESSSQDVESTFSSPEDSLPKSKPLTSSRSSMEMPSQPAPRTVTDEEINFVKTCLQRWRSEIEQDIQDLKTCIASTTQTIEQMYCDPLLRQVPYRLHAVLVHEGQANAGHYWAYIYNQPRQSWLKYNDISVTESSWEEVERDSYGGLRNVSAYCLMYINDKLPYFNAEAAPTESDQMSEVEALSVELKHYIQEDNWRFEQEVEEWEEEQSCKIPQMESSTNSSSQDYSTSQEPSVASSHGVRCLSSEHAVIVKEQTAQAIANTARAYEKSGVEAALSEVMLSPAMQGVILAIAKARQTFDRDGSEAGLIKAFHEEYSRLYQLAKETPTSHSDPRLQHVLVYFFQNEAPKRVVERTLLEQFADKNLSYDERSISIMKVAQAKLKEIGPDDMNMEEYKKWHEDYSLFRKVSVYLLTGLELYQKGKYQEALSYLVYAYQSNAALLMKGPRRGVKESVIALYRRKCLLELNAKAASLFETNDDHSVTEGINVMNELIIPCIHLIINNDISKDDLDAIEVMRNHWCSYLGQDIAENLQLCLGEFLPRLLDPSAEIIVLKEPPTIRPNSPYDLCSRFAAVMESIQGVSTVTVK", "outline": "as §1"}}, "note": "Unmarked numbers belong to inactive results.", "data": [{"smiles": "CCC1c2ccsc2CCN1C(=O)CCl", "note": "(stereo not given)", "values": [{"measurement": "log2 ratio of Biotin-Ahx-Ub-VS probe labelling", "setting": "USP19", "value": -0.544}, {"measurement": "log2 ratio of Biotin-Ahx-Ub-VS probe labelling", "setting": "USP22", "value": 0.0245}, {"measurement": "log2 ratio of Biotin-Ahx-Ub-VS probe labelling", "setting": "USP24", "value": "-1.31 (active)"}, {"measurement": "log2 ratio of Biotin-Ahx-Ub-VS probe labelling", "setting": "USP25", "value": -0.177}, {"measurement": "log2 ratio of Biotin-Ahx-Ub-VS probe labelling", "setting": "USP28", "value": -0.461}]}]}
